Assay results: the supplement of paper PMC12669032
Where “and” joins values, the source holds several entries; their conditions need not be identical. Equal values may be shown once.

Experiments:
Experiment in all cases: growth AUC relative to DMSO control (median of replicates) (fraction); higher = more growth (less inhibition), active = hit call of the paper
Conditions in all cases: 20 µM; 24 h;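 active = AUC reduced over 20% with Padj below 0.05 in at least 2 of 3 replicates; inactive = otherwise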
Akkermansia muciniphila = test system: Akkermansia muciniphila
How it was run: (§1)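 Gut bacterial monocultures were grown anaerobically at 37 °C in mGAM from a starting OD600 of 0.05 with 20 µM compound (1% DMSO), in round-bottom 96-well plates under pierced gas-permeable seals, and OD600 was read hourly for 24 h. With the minimum OD set to 0, area under the growth curve was normalised to the plate median of solvent-only wells, or to row and column medians on the industrial chemical plate. Each value is the median of three biological replicates grown on separate days.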

Bacteroides caccae = test system: Bacteroides caccae
How it was run: as §1

Bacteroides clarus = test system: Bacteroides clarus
How it was run: as §1

Bacteroides dorei = test system: Bacteroides dorei
How it was run: as §1

Bacteroides stercoris = test system: Bacteroides stercoris
How it was run: as §1

[1] = test system: Bacteroides thetaiotaomicron
How it was run: as §1

Bacteroides uniformis = test system: Bacteroides uniformis
How it was run: as §1

[2] = test system: Bifidobacterium longum subsp. longum
How it was run: as §1

Clostridium difficile = test system: Clostridium difficile
How it was run: as §1

Collinsella aerofaciens = test system: Collinsella aerofaciens
How it was run: as §1

Measured: growth AUC

COc1cc(OC)nc(NC(=O)NS(=O)(=O)c2ncccc2C(=O)N(C)C)n1
inactive: Akkermansia muciniphila 1 | Bacteroides caccae 0.94 | Bacteroides clarus 0.98 | Bacteroides dorei 0.957 | Bacteroides stercoris 1.11 | [1] 1.01 | Bacteroides uniformis 1.01 | [2] 0.96 | Clostridium difficile 1 | Collinsella aerofaciens 0.965

CCC(C)Nc1c([N+](=O)[O-])cc(C(C)(C)C)cc1[N+](=O)[O-] (stereo not given)
inactive: Akkermansia muciniphila 0.988 | Bacteroides caccae 0.953 | Bacteroides clarus 0.939 | Bacteroides dorei 0.98 | Bacteroides stercoris 1.11 | [1] 0.931 | Bacteroides uniformis 0.945 | [2] 0.81 | Clostridium difficile 0.938 | Collinsella aerofaciens 0.959

C[C@@H]1C[C@@H]([C@H](O)CC2CC(=O)NC(=O)C2)C(=O)[C@@H](C)C1
inactive: Akkermansia muciniphila 1.15 | Bacteroides caccae 1.02 | Bacteroides clarus 1.02 | Bacteroides dorei 0.98 | Bacteroides stercoris 1.05 | [1] 1.04 | Bacteroides uniformis 0.999 | [2] 1.02 | Clostridium difficile 1.05 | Collinsella aerofaciens 0.989

O=S1OC[C@@H]2[C@H](CO1)[C@]1(Cl)C(Cl)=C(Cl)[C@@]2(Cl)C1(Cl)Cl (stereo not given in full)
inactive: Akkermansia muciniphila 0.871 and 0.977 | Bacteroides caccae 0.96 and 1.01 | Bacteroides clarus 0.957 and 0.941 | Bacteroides dorei 0.965 and 0.954 | Bacteroides stercoris 0.913 and 0.734 | [1] 0.959 and 0.894 | Bacteroides uniformis 0.903 and 0.899 | [2] 0.963 and 0.916 | Clostridium difficile 0.98 and 0.994 | Collinsella aerofaciens 0.99 and 0.941

CCOc1nc(NC)nc(NC(=O)NS(=O)(=O)c2ccccc2C(=O)OC)n1
inactive: Akkermansia muciniphila 0.947 | Bacteroides caccae 1.01 | Bacteroides clarus 1.01 | Bacteroides dorei 1.02 | Bacteroides stercoris 0.97 | [1] 0.988 | Bacteroides uniformis 0.998 | [2] 0.967 | Clostridium difficile 0.979 | Collinsella aerofaciens 0.992

CN(C)C(=O)Nc1cccc(C(F)(F)F)c1
inactive: Akkermansia muciniphila 0.966 | Bacteroides caccae 0.97 | Bacteroides clarus 0.983 | Bacteroides dorei 0.991 | Bacteroides stercoris 0.911 | [1] 0.967 | Bacteroides uniformis 1.02 | [2] 0.961 | Clostridium difficile 1.02 | Collinsella aerofaciens 0.997
